The source of these data is PubChem BioAssay AID1645883 (National Center for Advancing Translational Sciences (NCATS), 2021).

Where “and” joins values, the source holds several entries; their conditions need not be identical. Equal values may be shown once. About 160 (1%) of roughly 16,000 compounds were called active. Not shown: some 8% with an inconclusive outcome. This is one part of a sample in which actives are shown more often than they occur. Unmarked numbers belong to inactive results. The call rests on the fitted dose curve; in most records, active means well fitted activation curve with a large enough effect; inconclusive means small, poorly fitted or top-dose-only effect; inactive means no such curve, though single readings can be large or run the other way.
On the % scale 0 is the no-effect control and ±100 the full control effect; potency means the concentration at half of the fitted maximal effect.

In the test the target is Rap guanine nucleotide exchange factor 3 (Homo sapiens) (UniProt O95398). Kind of test: Validation qHTS for agonist of cAMP-regulated guanine nucleotide exchange factor 3 (EPAC1). Further: nearly all actives have a fitted effect of over 70% in size. As to conditions: EPAC1 Rap1b BODIPY-GDP exchange, fluorescence; max response: hits give high values, percent of cAMP control response. The source says: Assay Provider (PI): Xiaodong Cheng Ph.D.
Rap guanine nucleotide exchange factor 3 (Homo sapiens), sequence (O95398 whole entry, looked up): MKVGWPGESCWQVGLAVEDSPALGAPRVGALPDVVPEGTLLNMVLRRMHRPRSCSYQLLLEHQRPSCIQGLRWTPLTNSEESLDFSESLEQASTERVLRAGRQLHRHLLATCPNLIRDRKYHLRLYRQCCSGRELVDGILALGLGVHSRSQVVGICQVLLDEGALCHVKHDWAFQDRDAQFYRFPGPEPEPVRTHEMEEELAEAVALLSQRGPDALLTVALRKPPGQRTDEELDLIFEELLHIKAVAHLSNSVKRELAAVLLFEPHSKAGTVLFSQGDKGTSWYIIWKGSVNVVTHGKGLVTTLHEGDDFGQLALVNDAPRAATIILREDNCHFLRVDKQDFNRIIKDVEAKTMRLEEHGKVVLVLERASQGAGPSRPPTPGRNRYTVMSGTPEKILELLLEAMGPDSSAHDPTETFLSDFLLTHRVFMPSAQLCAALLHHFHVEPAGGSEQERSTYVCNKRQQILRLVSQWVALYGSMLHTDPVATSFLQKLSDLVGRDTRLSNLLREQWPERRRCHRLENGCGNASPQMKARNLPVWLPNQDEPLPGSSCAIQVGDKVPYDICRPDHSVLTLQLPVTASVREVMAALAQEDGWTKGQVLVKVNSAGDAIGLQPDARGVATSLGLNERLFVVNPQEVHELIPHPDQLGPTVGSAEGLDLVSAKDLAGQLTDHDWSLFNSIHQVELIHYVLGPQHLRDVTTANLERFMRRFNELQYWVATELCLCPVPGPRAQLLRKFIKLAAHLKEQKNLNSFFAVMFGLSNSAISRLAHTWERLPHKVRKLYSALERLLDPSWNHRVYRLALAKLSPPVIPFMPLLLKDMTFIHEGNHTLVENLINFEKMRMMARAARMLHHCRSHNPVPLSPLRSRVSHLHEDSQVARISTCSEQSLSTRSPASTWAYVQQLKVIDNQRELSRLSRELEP
The University of Texas Medical Branch, […], TX
In multi-cellular eukaryotic organisms, the effects of cAMP are transduced by two ubiquitously-expressed intracellular cAMP receptors, the classic protein kinase A/cAMP-dependent protein kinase (PKA/cAPK) and the more recently discovered exchange protein directly activated by cAMP/cAMP-regulated guanine nucleotide exchange factor (EPAC/cAMP-GEF). Both PKA and EPAC are ubiquitously expressed in all tissues, and an increase in intracellular cAMP levels will lead to the activation of both PKA and EPAC. Therefore, careful dissections of the individual role and relative contribution of EPAC and PKA within the overall cAMP signaling in various model systems are critical for further elucidating the mechanism of cAMP signaling. To date no EPAC-specific antagonists and agonist, as well as isoform-specific agonists have been reported, and developing EPAC-specific pharmacological probes to determine the physiological functions that EPAC play in the overall cAMP-mediated signaling remains a major challenge within the research field. Furthermore, identified regulators of EPAC may lead to new mechanism-based therapeutic strategies specifically targeting the EPAC / cAMP-signaling components as EPAC has been implicated to play important roles in major human pathological conditions such as diabetes, heart disease, and cancer.
This qHTS will be used to screen the Molecular Libraries Small Molecule Repository (MLSMR) as a concentration-titration series using the NCGC unique quantitative screening (qHTS) platform to find activators for EPAC1. In addition, this assay will also be used as a counterscreen for the EPAC2 qHTS. This fluorescent based assay is developed and validated for EPAC1 that measures exchange using EPAC effector Rap1 complex with BODIPY-GDP, a GDP analog with a tethered fluorophores. Activators are identified by monitoring the change in fluorescence signal as the exchanged free BODIPY-GDP has a reduced fluorescence compared to Rap1-bound BODIPY-GDP. Increase in signal (activation) is the desired outcome for the EPAC1 agonist while no activity in this assay is desired for the EPAC2 agonist counterscreen.
[1] de Rooij, J., Zwartkruis, F. J., Verheijen, M. H., Cool, R. H., Nijman, S. M., Wittinghofer, A., and Bos, J.L. (1998) Nature 396, 474-477.
Briefly, three uL of reagents (100 nM EPAC1, 250 nM RAP1B-BODIPY-GDP, 50 uM GDP) were dispensed into a 1536-well Greiner black solid-bottom medium binding assay plate. Controls and test compounds (23 nL) were transferred to the plate via a Kalypsys pin tool equipped with a 1536-pin array. The plates were centrifuged at 1,000 rpm for 15 seconds followed by 5 minute incubation at room temperature. The assay plates were read at 5 minute intervals for 30 minutes in the ViewLux plate reader using 480nm excitation and 540nm emission filters. The results were normalized to the agonist positive control of 6.5 mM cAMP.
For orientation: qHTS replaces the single test concentration by a dilution series.
In the case of `COc1ccccc1C(=O)N[C@@H]1c2ccccc2C2(CCN(Cc3nc(C(C)C)cs3)CC2)[C@H]1O`, the max response is 12.9%. Still for that read-out and setting: under `CC(C)(C)NCC(O)COc1cccc2[nH]c(=O)[nH]c12` (centres undefined) stands -8.93% and -6.11%; under `CC(Oc1ccccc1)C(=O)N[C@@H]1C(=O)N2[C@@H]1SC(C)(C)[C@@H]2C(=O)O` (some centres undefined), -0.674%; under `CN1CC(O)c2cc(N=NC(N)=O)c(O)cc21` (centres undefined), -6.9%. Still for that read-out and setting: under `COc1ccccc1-c1nc(NCc2cccs2)c2ccccc2n1` stands -19.8%; under `CC(C(=O)O)c1ccc(C2CCCCC2)c2ccccc12` (centres undefined), 5.84%. On the same count and under the same terms, under `COc1cc(=O)n2c(c1C(=O)N(C)Cc1nonc1C)CCN(C(=O)c1ccc(C)cc1C)CC2` stands -17.4%. Turning to `CCCCCCCCCCCCCCCCO`, the max response is -1.51%.

Regarding `NC(=O)C(=O)N/N=C/c1ccc([N+](=O)[O-])o1`, the max response was -37.2%. On the same count and under the same terms, under `COc1cc(=O)n2c(c1C(=O)N(C)Cc1nccs1)CCN(Cc1ccc(Cl)cc1)CC2` stands -7.19%; under `COc1ccc(/C=C2\NC(=O)[C@@H]3Cc4ccccc4CN3C2=O)cc1`, 5.8%; under `Cc1cccc(C)c1NC(=O)NC1=CCCN1C`, -23.6%.

As for `O=C(O)C1CCN(c2ncnc3ccc(-c4ccccc4C(F)(F)F)cc23)CC1`, the max response is -7.12%. Still for that read-out and setting: under `O=C(O)/C(=C/c1c(C(=O)O)[nH]c2cc(Cl)cc(Cl)c12)c1ccccc1` stands -0.525%; under `CCOC(=O)Cc1cccc(-c2cc(CCCCCCc3ccc(O[C@H]4O[C@H](COC(C)=O)[C@@H](OC(C)=O)[C@H](OC(C)=O)[C@@H]4OC(C)=O)c(-c4cccc(CC(=O)OCC)c4)c3)ccc2O[C@H]2O[C@H](COC(C)=O)[C@@H](OC(C)=O)[C@H](OC(C)=O)[C@@H]2OC(C)=O)c1`, -9.09%; under `O=C(c1cc(C(F)(F)F)cc(C(F)(F)F)c1)N1CCC2(CC1)CN(c1ccncc1)C2`, 12.3%. The same measure, in the same setting: under `FC(F)(F)c1ccccc1-c1nc(-n2ccnc2)c2ccccc2n1` stands 0.971%; under `Cc1cc(C(=O)NCC2Cc3cccc(-c4cncnc4)c3O2)c(C)o1` (centres undefined), 3.15%; under `C=C1C(=O)C23C(O)C1CCC2[C@]12COC3(O)C(O)C1C(C)(C)CC[C@H]2O` (some centres undefined), -116%. In the case of `Nc1ccc2c3c(cccc13)C(=O)NC2=O`, the Potency was 7.08 µM (active). Regarding `COCCn1c(=O)c(-c2cccs2)nc2cnc(N3CCN(C)CC3)nc21`, the max response was 9.88%.

For `COC(=O)[C@@H]1C[C@H](NC(=O)c2ccccc2C(F)(F)F)CN1Cc1cccc(O)c1`, the max response was -10.1%. `CC(N)=NCc1cccc(CN)c1`: the max response is 8.83% and -11.8%. Still for that read-out and setting: under `Nc1ncnc2c1c(I)cn2[C@@H]1C[C@H](N)[C@@H](O)[C@H]1O` stands -1.21%; under `O=c1c(-c2ccc(F)cc2)nc2cnc(N3CCOCC3)nc2n1-c1ccccc1`, -86.9%; under `O=c1cnc2cnc(Nc3ccccc3)nc2n1Cc1ccc(F)cc1`, -19.3%. On the same count and under the same terms, under `CN(C)C(=O)[C@@H]1C[C@@H](Sc2nc3ccccc3[nH]2)CN1Cc1ccc(Cl)cc1` stands 0.834%.

Take `Cc1cn(C2OC[C@@H](O)[C@@H]2CO)c(=O)[nH]c1=O` (some centres undefined): the max response was -10%.

Take `CC(=O)N1CCC2(CCCN(c3ncccn3)C2)CC1`: the max response is -18.4%. On the same count and under the same terms, under `COC(C)C(C(=O)OCC1=CCN2CC[C@H](O)[C@@H]12)C(C)C` (some centres undefined) stands 5.22%.

As for `N#Cc1ccc[n+](CC(=O)c2ccc(F)cc2)c1`, the max response is 3.1%.

On to `COc1ccc(-n2c(=O)c(C)nc3cnc(N4CCOCC4)nc32)cc1`, for which the max response was -14.8%. Still for that read-out and setting: under `CN1CCN2c3ccccc3Cc3ccccc3[C@@H]2C1` stands -0.216%. The same measure, in the same setting: under `O=C1CCN(CCc2ccccc2)CCN1CCOc1ccccc1` stands 21.5%; under `c1ccc2nc(C3=NCCN3)cnc2c1`, 0.273%.

For the compound `CS(=O)(=O)N1CCC2(CCN(c3ccncc3)CC2)CC1`, the max response is -40.6%. `Oc1ccc(Cl)c2c1CCC2`: the max response was -17.9%. Still for that read-out and setting: under `Cc1csc(-c2nc3ccccc3n2C)n1` stands 8.44%; under `O=c1[nH]c(=O)c2nc3ccccc3nc2[nH]1`, -1.62% and 3.86%. The same measure, in the same setting: under `CC(=O)c1ccc(F)c(-c2cc(C)cc3c2OC(CNC(=O)Cc2c[nH]c4ccccc24)C3)c1` (centres undefined) stands 24.4%; under `COCCn1c(=O)c(-c2cc(F)cc(F)c2)nc2cncnc21`, -6.52%. Take `N#C/C(=C\c1ccc(O)c(O)c1)C(N)=O`: the max response is -9.7% and -17.1%.

Consider `COc1ccc(CNc2ncncc2-c2ccccc2OC)c(OC)c1`, for which the max response is -21.3%. Same read-out and setting: under `O=C(c1ccncc1)N1CCC2(CCN(Cc3cc(C(F)(F)F)cc(C(F)(F)F)c3)CC2)CC1` stands -125%.
